The campaign covered roughly 5,500 compounds. About 2,000 (36%) were called active. About 18% were inconclusive and are not listed. No stated cut-off is given here; in the data, active means normalized growth mostly below about 0.91 (no sharp cut-off); inconclusive means no clear call, values can overlap the other calls; inactive means mostly above about 0.92. The list shows a part of the results.
Experiment: chemical genetic growth profiling, strain panel (AID 1159580);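 further: tested at 20 µM; growth read once vehicle control cultures reached saturation at 30 °C; 1 = growth at the plate median or of vehicle wells; lower values mean less growth of the strain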
Conditions: S. cerevisiae deletion strains, growth OD
[1] = locus YAL021C, strain ccr4, hits give low values
[2] = locus YAL026C, strain drs2, hits give low values
[3] = locus YAL030W, strain snc1, hits give low values
[4] = locus YBL061C, strain skt5, hits give low values
[5] = locus YBR009C, strain hhf1, hits give low values
[6] = locus YBR023C, strain chs3, hits give low values
[7] = locus YBR171W, strain sec66, hits give low values
[8] = locus YBR231C, strain swc5, hits give low values
[9] = locus YBR279W, strain paf1, hits give low values
[10] = locus YCL011C, strain gbp2, hits give low values
[11] = locus YCL016C, strain dcc1, hits give low values
[12] = locus YCL061C, strain MRC1, hits give low values
[13] = locus YCL069W, strain vba3, hits give low values
[14] = locus YCR088W, strain abp1, hits give low values
[15] = locus YDL005C, strain med2, hits give low values
[16] = locus YDL040C, strain nat1, hits give low values
[17] = locus YDR001C, strain nth1, hits give low values
[18] = locus YDR069C, strain doa4, hits give low values
[19] = locus YDR137W, strain rgp1, hits give low values
[20] = locus YDR159W, strain sac3, hits give low values
[21] = locus YDR297W, strain sur2, hits give low values
[22] = locus YDR334W, strain swr1, hits give low values
[23] = locus YDR335W, strain msn5, hits give low values
[24] = locus YDR392W, strain spt3, hits give low values
[25] = locus YEL003W, strain gim4, hits give low values
[26] = locus YEL037C, strain rad23, hits give low values
[27] = locus YEL061C, strain CIN8 (second series), hits give low values
[28] = locus YER015W, strain faa2, hits give low values
[29] = locus YER016W, strain bim1, hits give low values
[30] = locus YER111C, strain swi4, hits give low values
[31] = locus YER155C, strain BEM2 (second series), hits give low values
[32] = locus YFR010W, strain ubp6, hits give low values
[33] = locus YGL167C, strain pmr1, hits give low values
[34] = locus YGL173C, strain kem1, hits give low values
[35] = locus YGL227W, strain vid30, hits give low values
[36] = locus YGL240W, strain doc1, hits give low values
[37] = locus YGL253W, strain hxk2, hits give low values
[38] = locus YHR013C, strain ard1, hits give low values
[39] = locus YHR027C, strain rpn1, hits give low values
[40] = locus YHR142W, strain chs7, hits give low values
[41] = locus YJL092W, strain hpr5, hits give low values
[42] = locus YJL095W, strain BCK1 (second series), hits give low values
[43] = locus YJL115W, strain asf1, hits give low values
[44] = locus YJL129C, strain trk1, hits give low values
[45] = locus YJL154C, strain vps35, hits give low values
[46] = locus YJL164C, strain tpk1, hits give low values
[47] = locus YJL166W, strain qcr8, hits give low values
[48] = locus YJL187C, strain SWE1, hits give low values
[49] = locus YKL160W, strain elf1, hits give low values
[50] = locus YKR026C, strain gcn3, hits give low values
[51] = locus YKR091W, strain srl3, hits give low values
[52] = locus YLL001W, strain dnm1, hits give low values
[53] = locus YLL026W, hits give low values
[54] = locus YLL041C, strain sdh2, hits give low values
[55] = locus YLR027C, strain aat2, hits give low values
[56] = locus YLR221C, strain rsa3, hits give low values
[57] = locus YLR258W, strain gsy2, hits give low values
[58] = locus YLR262C, strain YPT6 (second series), hits give low values
[59] = locus YLR320W, strain mms22, hits give low values
[60] = locus YLR342W, strain FKS1, hits give low values
[61] = locus YLR357W, strain rsc2, hits give low values
[62] = locus YLR370C, strain arc18, hits give low values
[63] = locus YLR384C, strain iki3, hits give low values
[64] = locus YML120C, strain ndi1, hits give low values
[65] = locus YMR058W, strain fet3, hits give low values
[66] = locus YMR125W, strain sto1, hits give low values
[67] = locus YMR129W, hits give low values
[68] = locus YMR205C, strain PFK2, hits give low values
[69] = locus YMR231W, strain pep5, hits give low values
[70] = locus YNL071W, strain lat1, hits give low values
[71] = locus YNL209W, strain ssb2, hits give low values
[72] = locus YNL248C, strain rpa49, hits give low values
[73] = locus YNL322C, strain KRE1 (second series), hits give low values
[74] = locus YNR049C, strain mso1, hits give low values
[75] = locus YOR001W, strain rrp6, hits give low values
[76] = locus YOR070C, strain gyp1, hits give low values
[77] = locus YOR080W, strain dia2, hits give low values
[78] = locus YOR083W, strain WHI5, hits give low values
[79] = locus YOR106W, strain vam3, hits give low values
[80] = locus YOR265W, strain rbl2, hits give low values
[81] = locus YOR270C, strain vph1, hits give low values
[82] = locus YOR290C, strain snf2, hits give low values
[83] = locus YPL051W, strain arl3, hits give low values
[84] = locus YPL078C, strain atp4, hits give low values
[85] = locus YPL106C, strain sse1, hits give low values
[86] = locus YPL240C, strain hsp82, hits give low values

Measured: normalized growth

C[C@]12C=CC(=O)C=C1CCC1C2[C@@H](O)C[C@@]2(C)C1CC[C@]2(O)C(=O)COP(=O)(O)O (some centres not stated)
inactive: [1] 1.01 | [2] 1 | [3] 1 | [4] 0.995 | [5] 1 | [6] 0.998 | [7] 0.995 | [8] 1.01 | [9] 1.01 | [10] 1 | [11] 0.995 | [12] 0.995 | [13] 1.01 | [14] 1.01 | [15] 1 | [16] 0.997 | [17] 1 | [18] 0.998 | [19] 1.02 | [20] 0.98 | locus YDR195W, strain ref2 0.954 | [21] 1 | [22] 1.01 | [23] 0.998 | [24] 0.96 | [25] 1.01 | [26] 1.04 | [27] 0.999 | [28] 0.999 | [29] 0.99 | [30] 0.998 | [31] 1.01 | [32] 1.01 | [33] 1 | [34] 1 | [35] 0.996 | [36] 0.996 | [37] 0.995 | [38] 1 | [39] 1 | locus YHR030C, strain SLT2, hits give low values 1.04 | locus YHR079C, strain IRE1, hits give low values 1.02 | [40] 0.999 | [41] 0.993 | [42] 0.994 | locus YJL095W, strain BCK1, hits give low values 0.977 | [43] 0.995 | [44] 1 | [45] 1.01 | [46] 0.995 | [47] 1.01 | [48] 1.01 | locus YJR066W, strain TOR1, hits give low values 0.973 | [49] 1 | [50] 0.984 | [51] 1 | [52] 1 | [53] 0.992 | [54] 1 | [55] 1.01 | locus YLR113W, strain HOG1, hits give low values 0.984 | [56] 1.01 | [57] 1 | [58] 1.01 | [59] 1 | [60] 0.989 | [61] 0.983 | [62] 1 | [63] 1 | [64] 1.01 | [65] 0.996 | [66] 0.98 | [67] 1.01 | [68] 0.992 | [69] 1 | [70] 1 | locus YNL183C, strain NPR1, hits give low values 0.973 | [71] 1 | [72] 1.02 | [73] 1 | [74] 1.01 | [75] 1.01 | [76] 0.994 | [77] 0.998 | [78] 1.01 | [79] 1.01 | locus YOR231W, strain MKK1, hits give low values 1.02 | [80] 0.995 | [81] 1.03 | [82] 1.02 | [83] 1.01 | [84] 1 | [85] 1.01 | [86] 0.996 | locus YPL256C, strain CLN2, hits give low values 0.997

OC1CC2CCCC(C1)N2Cc1ccccc1 (configuration not stated)
inactive: [1] 1.01 | [2] 0.993 | [3] 1 | [4] 0.932 | [5] 0.989 | [6] 1 | [7] 0.987 | [8] 0.988 | [9] 1 | [10] 1.01 | [11] 0.998 | [12] 0.997 | [13] 1 | [14] 1 | [15] 0.992 | [16] 0.998 | [17] 1 | [18] 0.989 | [19] 0.974 | [20] 0.963 | locus YDR195W, strain ref2 0.913 | [21] 0.998 | [22] 1.01 | [23] 1 | [24] 0.901 | [25] 1 | [26] 1 | [27] 1 | [28] 1 | [29] 0.986 | [30] 0.982 | [31] 0.989 | [32] 1 | [33] 0.99 | [34] 0.997 | [35] 0.986 | [36] 0.977 | [37] 0.989 | [38] 0.953 | [39] 1 | [40] 1.01 | [41] 1.02 | [42] 1 | [43] 1 | [44] 0.993 | [45] 1 | [46] 1 | [47] 0.998 | [48] 1 | [49] 1 | [50] 1 | [51] 0.999 | [52] 0.986 | [53] 0.988 | [54] 1 | [55] 1 | [56] 1 | [57] 0.986 | [58] 0.956 | [59] 0.99 | [60] 0.995 | [61] 0.959 | [62] 1.01 | [63] 0.996 | [64] 1.02 | [65] 1 | [66] 0.988 | [67] 0.994 | [68] 0.978 | [69] 1 | [70] 1.01 | [71] 1 | [72] 0.981 | [73] 1 | [74] 0.999 | [75] 1.01 | [76] 0.995 | [77] 0.998 | [78] 1.01 | [79] 1 | [80] 0.99 | [81] 0.99 | [82] 0.955 | [83] 1 | [84] 1 | [85] 0.98 | [86] 1

Source: PubChem BioAssay AID1159580 (chemical genetic matrix, 2015)
